Data taken from PubChem BioAssay (Tox21).
Results filed as inconclusive are left out. Calls of active or inactive are those of the source. Unless noted, calls follow the shape of the dose curve; as a rule, active = well fitted curve in the direction sought with a large enough effect in the repeat runs; inconclusive = weak or mixed curves; inactive = no such curve, though single readings can be large; an effect the other way counts as inactive or inconclusive.

What was measured:
[1] = qHTS assay to identify small molecule antagonists of the vitamin D receptor (VDR) signaling pathway - cell viability counter screen (AID 743225); also: nearly all actives have a fitted effect of over 50% in size
How it was run: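 Cells (VDR-UAS-bla HEK 293T) are plated, rested 4 h at 37C, dosed with compound and 3 nM final 1-alpha,25-dihydroxy vitamin D3, and incubated 16 h. Viability is taken from CellTiter-Glo luminescence in the reporter wells.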

[2] = qHTS assay to identify small molecule agonists of the NFkB signaling pathway (AID 1159509; active = well fitted curve in the direction sought with a large enough effect in the signal ratio in the repeat runs, not every such curve was filed as active; the % refers to the signal ratio; also: series mostly up to about 61 µM)
How it was run: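 Readout: FRET fluorescence, 405 nm excitation, 460/530 nm emission; beta-lactamase expression disrupts FRET. Cells: ME-180 stably carrying NF-kB-driven bla reporter. Compound exposure 5 hr, 37 C, 5% CO2.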

[3] = qHTS assay to identify small molecule agonists of the NFkB signaling pathway - cell viability counter screen (AID 1159515; calls by dose curve; also: series mostly up to about 61 µM; nearly all actives have a fitted effect of over 55% in size)
How it was run: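 Plate 2,000 NFkB-bla ME-180 cells/well; incubate overnight. Add compounds, 5 hr at 37 C. Add FRET substrate, 1.5 hr RT. Add CellTiter-Glo, 30 min RT; read luminescence.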

[4] = qHTS assay to identify small molecule agonists of the endoplasmic reticulum stress response signaling pathway - cell viability counter screen (AID 1159517; calls by dose curve; also: series mostly up to about 61 µM; nearly all actives have a fitted effect of over 50% in size)
How it was run: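 Steps: seed 1,500 ESRE-bla HeLa cells per well; incubate overnight at 37 C, 5% CO2; add compounds in DMSO for 5 hr; run FRET substrate 2 hr RT; add CellTiter-Glo, wait 30 min, read luminescence.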

[5] = qHTS assay to identify small molecule antagonists of the retinoid-related orphan receptor gamma (ROR-gamma) signaling pathway - cell viability counter screen (AID 1159520); also: nearly all actives have a fitted effect of over 50% in size
How it was run: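 Tet-on ROR gamma CHO cells were given compounds for 2 hr, then doxycycline hyclate at 1 uM final, and incubated 16 hr at 37 C. Viability was measured as ATP content by CellTiter-Glo luminescence.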

[6] = target: Nuclear receptor ROR-gamma (Homo sapiens) (UniProt P51449); experiment: qHTS assay to identify small molecule antagonists of the retinoid-related orphan receptor gamma (ROR-gamma) signaling pathway (AID 1159521;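 also: CHO cells with doxycycline inducible ROR-gamma driving an RORE luciferase reporter; top concentration of the series differs between compounds; nearly all actives have a fitted effect of over 50% in size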)
How it was run: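 RORγ antagonism is scored from reduced reporter luminescence in Tet-on CHO cells. Induction used 1 uM final doxycycline hyclate for 16 h at 37 C, following a 2 h compound exposure.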

[7] = qHTS assay to identify small molecule agonists of the AP-1 signaling pathway - cell viability counter screen (AID 1159525; calls by dose curve; also: nearly all actives have a fitted effect of over 55% in size)
How it was run: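 Same-well cytotoxicity counter screen of the Tox21 10K library in ME-180 cells. The readout is ATP-dependent luminescence after 5 h compound treatment. Data are normalised to DMSO and tetra n-octyl ammonium bromide controls.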

[8] = qHTS assay to identify small molecule agonists of the AP-1 signaling pathway (AID 1159526; calls by dose curve)
[9] = target: Retinoic acid receptor RXR-alpha (Homo sapiens) (UniProt P19793); experiment: qHTS assay to identify small molecule agonists of the RXR signaling pathway (AID 1159527; calls by dose curve; also: nearly all actives have a fitted effect of over 35% in size)
Retinoic acid receptor RXR-alpha (Homo sapiens), sequence (P19793 whole entry, looked up): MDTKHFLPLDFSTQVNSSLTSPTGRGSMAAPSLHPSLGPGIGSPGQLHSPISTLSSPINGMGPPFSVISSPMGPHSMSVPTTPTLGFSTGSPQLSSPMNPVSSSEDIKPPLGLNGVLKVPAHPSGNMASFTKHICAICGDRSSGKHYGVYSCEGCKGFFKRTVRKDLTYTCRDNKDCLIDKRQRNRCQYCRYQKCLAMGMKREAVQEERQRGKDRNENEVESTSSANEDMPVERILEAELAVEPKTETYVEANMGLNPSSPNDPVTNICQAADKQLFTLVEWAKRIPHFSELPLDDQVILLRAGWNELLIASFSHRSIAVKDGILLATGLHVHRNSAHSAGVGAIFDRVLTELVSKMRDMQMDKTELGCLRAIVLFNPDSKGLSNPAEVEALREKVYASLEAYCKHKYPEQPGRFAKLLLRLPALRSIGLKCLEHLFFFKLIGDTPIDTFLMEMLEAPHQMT
How it was run: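 qHTS of the Tox21 10K library in GeneBLAzer RXR-alpha HEK 293T cells carrying a beta-lactamase reporter […]; 16 hr treatment, 9-cis retinoic acid as agonist control, FRET read-out.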

[10] = qHTS assay to identify small molecule agonists of the RXR signaling pathway - cell viability counter screen (AID 1159529)
How it was run: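 Cell viability is measured by CellTiter-Glo luminescence, 30 min at room temperature, in wells already read for beta-lactamase. Engineered HEK 293T cells (RXR-alpha-UAS-bla) are dosed 16 hr at 37 C. Tetraoctyl ammonium bromide serves as positive control.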

[11] = qHTS assay to identify small molecule antagonists of the retinoid acid receptor (RAR) signaling pathway - cell viability counter screen (AID 1159551); also: nearly all actives have a fitted effect of over 35% in size
How it was run: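 Viability of C3RL4 cells is quantified from ATP by luminescence after 6 h treatment at 37 C with compounds and 1 uM retinol.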

[12] = qHTS assay to identify small molecule antagonists of the retinoic acid receptor (RAR) signaling pathway (AID 1159552; also: nearly all actives have a fitted effect of over 50% in size)
How it was run: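 Quantitative HTS in C3RL4 RARE-luciferase reporter cells. Compounds were added with 1 uM (final) retinol; luminescence was read after 6 hr.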

[13] = qHTS assay to identify small molecule agonists of the retinoic acid receptor (RAR) signaling pathway (AID 1159553)
How it was run: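 Compounds dissolved in DMSO were pinned onto C3RL4 cells seeded the previous day, and plates were held 6 hr at 37 C. RARE-driven luciferase output was then read by luminescence.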

[14] = qHTS assay to identify small molecule antagonists of the estrogen related receptor (ERR) signaling pathway - cell viability counter screen (AID 1224818);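 also: series mostly up to about 46 µM; viability measured after 17.5 h of compound exposure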
How it was run: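 Cytotoxicity check run alongside the ERR antagonist screen: cells exposed to test compounds 17.5 h at 37 C, viability taken as CellTiter-Fluor fluorescence intensity.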

[15] = qHTS assay to identify small molecule antagonists of the estrogen related receptor (ERR) signaling pathway (AID 1224819)
How it was run: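 ERR reporter cells were plated at 2,000 cells/well and left 6 h at 37 C/5% CO2 before pin-tool transfer of compounds in DMSO. After 18 h at 37 C, One-Glo was added and luminescence was read 30 min later at room temperature.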

[16] = qHTS assay to identify small molecule agonists of the estrogen related receptor (ERR) signaling pathway (AID 1224820)
How it was run: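 Luminescence readout (One-Glo, 30 min RT) from NTP-supplied ERR cell line exposed to compounds for 18 h at 37 C. Cells seeded 2,000 per well and pre-incubated 6 h before pin-tool compound transfer.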

[17] = qHTS assay to identify small molecule antagonists of the estrogen related receptor signaling pathway with the pleiotropic PPARgamma coactivator (PGC) cell viability counter screen (AID 1224822;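 also: series mostly up to about 46 µM; viability read after 17.5 h compound exposure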)
How it was run: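 Viable cell signal (CellTiter-Fluor, 30 min, 37 C/5% CO2) was measured in PGC/ERR cells after a 17.5 h compound incubation.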

[18] = qHTS assay to identify small molecule agonists of the estrogen related receptor signaling pathway with the pleiotropic PPARgamma coactivator (PGC) (AID 1224823)
How it was run: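 Luminescence readout (One-Glo, 30 min RT) from PGC/ERR cell line treated 18 h at 37 C with pin-tool-delivered DMSO compound solutions; cells plated 6 h before dosing. Quantitative HTS format.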

[19] = qHTS assay to identify small molecule agonists of the endoplasmic reticulum stress response signaling pathway (AID 1159516; active = well fitted activation curve with a large enough effect in the signal ratio in the repeat runs, not every such curve was filed as active; the % refers to the signal ratio)
How it was run: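 Beta-lactamase expression from the ER stress response element in HeLa reporter cells is quantified with the LiveBLAzer B/G FRET substrate, read at 405 nm excitation after 2 hr at room temperature, following 5 hr compound treatment at 37 C.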

Measured: Potency

C[C@]12C=CC(=O)C=C1CC[C@@H]1[C@@H]2CC[C@@]2(C)[C@H]1CC[C@]2(C)O
not listed: [14] | [15] | [16] | [17] | [18] | [19]
inactive: all other assays above

O=C(NC(O)C(Cl)(Cl)Cl)NC(O)C(Cl)(Cl)Cl (centres undefined)
not listed: [9] | [14] | [15] | [16] | [17] | [18] | [19]
inactive: all other assays above

Oc1ccc(Cc2ccc(O)cc2)cc1
not listed: [13] | [14] | [15] | [16] | [17] | [18] | [19]
inactive: all other assays above

CC(C)c1ccc(O)cc1
inactive: [2] | [3] | [4] | [5] | [6] | [7] | [8] | [10] | [11] | [12]

Cc1ccc(S(=O)(=O)N[C@@H](CCCCN)C(=O)CCl)cc1
not listed: [5] | [12] | [13] | [19]
inactive: all other assays above

CNC(=O)NC(O)C(Cl)(Cl)Cl (centres undefined)
not listed: [9] | [14] | [15] | [16] | [17] | [18] | [19]
inactive: all other assays above

O=c1[nH]c2ccccc2o1
not listed: [13] | [14] | [15] | [16] | [17] | [18] | [19]
inactive: all other assays above

COc1ccccc1OC
not listed: [14] | [15] | [16] | [17] | [18] | [19]
inactive: all other assays above

NCC1(CC(=O)O)CCCCC1
not listed: [1] | [5] | [13] | [15] | [16] | [18] | [19]
inactive: all other assays above

COP(=O)(OC)O/C(C)=C/C(=O)N(C)C
not listed: [1] | [3] | [13] | [14] | [15] | [16] | [17] | [18]
inactive: all other assays above

N#CN=C1SCCN1Cc1ccc(Cl)nc1
not listed: [9] | [14] | [15] | [16] | [17] | [18] | [19]
inactive: all other assays above
